# Data as given in the supplement of paper PMC8728848.
# The sample as a whole holds a higher share of the strongest signals than the screen did.
# B1: CcfD (Bacteroides fragilis), Q5L9G4 (protein)
# chain: MKKQNSIYTLLIALLCFVSSCDYLGVSDQLAGGLQNTEQVFDNVSYTKRWYANVFAGIPDYSGINSVNVGAFKNPWTGMCDELVVGYGNSSKYNNSDRNAANMGFHRYGDCYKYIRQANIFLQKAHPIMTTGTQGDQLLEDELTQMKANVRFMRAFYHYLLFEQYGPIILVKDKIYNATEDQDVPRNTVDEVIEYIDSELTAVASELTQEPIFEDKDYRAWPTKGVALAVRAKLWLYAASPLLNGGYREALSVTNPDGTRLFPDYDAGKWEKALAACKDFIDYAEAGRYELYKEYKDDNGAVIDPDKSVYNLFQKYTHEIIWATANNDWGGMNGDAFDRRIAPRCEKNGLGSTGVTQELVDAFYMKDGFPVSATAYLPQSTLYQEEGYGTYKDQNDNFSKKYTNVTVSNRYLNREPRFYNTVFFNGRQWPVSCNQVLFYNGGNSGVQEGQATLTGYMLFKRFNRSVSLTNPGVASQFRPSIIFRLADFYLMYAEAANEVNPNDARVLKYLNLVRERAGLPDIETLNPAIRGNQELQRAAIQRERQIELATEGQRYFDVRRWMIADKNGEGRQNGYVHGMNVRGESNDKEDFNRIVEASQIVFNRKMYLYPMPDSEMRKTKNLVQNPGW
# Assays:
# Test in all cases: glycan array binding signal (z-score within array); higher = stronger binding
# Settings in all cases: glycan notation: IUPAC condensed, linker removed
# [1] = target: Fuc(a1-2)Gal
# Method in brief: (§1)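 Glycan array data were curated from 3228 arrays in the Consortium for Functional Glycomics database and kept only where the protein sequence was available. Glycan names were converted to IUPAC-condensed notation, and columns mapping to the same glycan were averaged. The binding signal is a within-array Z-score, averaged across arrays of the same protein sequence at different concentrations or buffers and across linkers. Negative Z-scores can be read as non-binding.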
# [2] = target: Fuc(a1-2)Gal(b1-3)GlcNAc(b1-2)Man(a1-3)[Fuc(a1-2)Gal(b1-3)GlcNAc(b1-2)Man(a1-6)]Man(b1-4)GlcNAc(b1-4)GlcNAc
# Method in brief: as §1
# [3] = target: Fuc(a1-2)Gal(b1-4)[Fuc(a1-3)]GlcNAc(b1-2)[Fuc(a1-2)Gal(b1-4)[Fuc(a1-3)]GlcNAc(b1-4)]Man(a1-3)[Fuc(a1-2)Gal(b1-4)[Fuc(a1-3)]GlcNAc(b1-2)Man(a1-6)]Man(b1-4)GlcNAc(b1-4)GlcNAc
# Method in brief: as §1
# [4] = target: Fuc(a1-2)[Gal(a1-3)]Gal(b1-3)GlcNAc(b1-2)Man(a1-3)[Fuc(a1-2)[Gal(a1-3)]Gal(b1-3)GlcNAc(b1-2)Man(a1-6)]Man(b1-4)GlcNAc(b1-4)GlcNAc
# Method in brief: as §1
# [5] = target: Fuc(a1-2)[Gal(a1-3)]Gal(b1-3)GlcNAc(b1-2)Man(a1-3)[Fuc(a1-2)[Gal(a1-3)]Gal(b1-3)GlcNAc(b1-2)Man(a1-6)]Man(b1-4)GlcNAc(b1-4)[Fuc(a1-6)]GlcNAc
# Method in brief: as §1
# [6] = target: Fuc(a1-2)[Gal(a1-3)]Gal(b1-3)GlcNAc(b1-3)GalNAc
# Method in brief: as §1
# [7] = target: Fuc(a1-2)[Gal(a1-3)]Gal(b1-4)GlcNAc
# Method in brief: as §1
# [8] = target: Fuc(a1-2)[Gal(a1-3)]Gal(b1-4)[Fuc(a1-3)]GlcNAc(b1-3)GalNAc
# Method in brief: as §1
# [9] = target: Fuc(a1-2)[GalNAc(a1-3)]Gal(b1-3)GalNAc(a1-3)[Fuc(a1-2)]Gal(b1-4)GlcNAc
# Method in brief: as §1
# [10] = target: Gal(a1-3)Gal(b1-4)GlcNAc(b1-2)Man
# Method in brief: as §1
# [11] = target: Gal(a1-3)[Gal(a1-4)]Gal(b1-4)GlcNAc
# Method in brief: as §1
# [12] = target: Gal(a1-6)Glc
# Method in brief: as §1
# [13] = target: Gal(b1-3)GalNAc(b1-3)Gal
# Method in brief: as §1
# [14] = target: Gal(b1-3)GlcNAc
# Method in brief: as §1
# [15] = target: Gal(b1-3)[Fuc(a1-4)]GlcNAc(b1-3)Gal(b1-4)[Fuc(a1-3)]GlcNAc
# Method in brief: as §1
# [16] = target: Gal(b1-3)[Fuc(a1-4)]GlcNAc(b1-6)GalNAc
# Method in brief: as §1
# [17] = target: Gal(b1-3)[Neu5Ac(a2-6)]GlcNAc(b1-4)Gal(b1-4)Glc
# Method in brief: as §1
# [18] = target: Gal(b1-4)Glc
# Method in brief: as §1
# [19] = target: Gal(b1-4)GlcNAc(b1-2)Man(a1-3)[Gal(b1-4)GlcNAc(b1-2)Man(a1-6)][Gal(b1-4)GlcNAc(b1-4)]Man(b1-4)GlcNAc(b1-4)[Fuc(a1-6)]GlcNAc
# Method in brief: as §1
# [20] = target: Gal(b1-4)GlcNAc(b1-2)[Gal(b1-4)GlcNAc(b1-6)]Man(a1-6)[Gal(b1-4)GlcNAc(b1-2)Man(a1-3)]Man(b1-4)GlcNAc(b1-4)GlcNAc
# Method in brief: as §1
# [21] = target: Gal(b1-4)GlcNAc(b1-3)Gal(b1-4)Glc
# Method in brief: as §1
# [22] = target: Gal(b1-4)GlcNAc(b1-3)Gal(b1-4)GlcNAc(b1-3)Gal(b1-4)GlcNAc(b1-2)Man(a1-3)[Gal(b1-4)GlcNAc(b1-3)Gal(b1-4)GlcNAc(b1-3)Gal(b1-4)GlcNAc(b1-2)Man(a1-6)]Man(b1-4)GlcNAc(b1-4)[Fuc(a1-6)]GlcNAc
# Method in brief: as §1
# [23] = target: Gal(b1-4)GlcNAc(b1-3)Gal(b1-4)GlcNAc(b1-3)GalNAc
# Method in brief: as §1
# [24] = target: Gal(b1-4)GlcNAc(b1-3)GalNAc
# Method in brief: as §1
# [25] = target: Gal3S(b1-3)GalNAc
# Method in brief: as §1
# [26] = target: Gal6S(b1-3)GlcNAc
# Method in brief: as §1
# [27] = target: GalNAc(b1-3)Gal(a1-6)Gal(b1-4)Glc
# Method in brief: as §1
# [28] = target: Glc(b1-4)Glc
# Method in brief: as §1
# [29] = target: GlcNAc(b1-2)[GlcNAc(b1-4)]Man(a1-3)[GlcNAc(b1-4)][GlcNAc(b1-2)[GlcNAc(b1-6)]Man(a1-6)]Man(b1-4)GlcNAc(b1-4)GlcNAc
# Method in brief: as §1
# [30] = target: GlcNAc(b1-3)Gal(b1-4)GlcNAc(b1-3)Gal(b1-4)GlcNAc(b1-3)Gal(b1-4)GlcNAc(b1-3)Gal(b1-4)GlcNAc(b1-2)[GlcNAc(b1-3)Gal(b1-4)GlcNAc(b1-3)Gal(b1-4)GlcNAc(b1-3)Gal(b1-4)GlcNAc(b1-3)Gal(b1-4)GlcNAc(b1-6)]Man(a1-6)[GlcNAc(b1-3)Gal(b1-4)GlcNAc(b1-3)Gal(b1-4)GlcNAc(b1-3)Gal(b1-4)GlcNAc(b1-3)Gal(b1-4)GlcNAc(b1-2)Man(a1-3)]Man(b1-4)GlcNAc(b1-4)[Fuc(a1-6)]GlcNAc
# Method in brief: as §1
# [31] = target: GlcNAc(b1-3)Gal(b1-4)GlcNAc(b1-6)[GlcNAc(b1-3)]Gal(b1-4)GlcNAc
# Method in brief: as §1
# [32] = target: GlcNAc(b1-3)[GlcNAc(b1-4)][GlcNAc(b1-6)]GlcNAc
# Method in brief: as §1
# [33] = target: GlcNAc6S(b1-3)Gal(b1-4)GlcNAc
# Method in brief: as §1
# [34] = target: Man(a1-2)Man(a1-3)[Man(a1-2)Man(a1-6)]Man(a1-6)[Man(a1-2)Man(a1-2)Man(a1-3)]Man
# Method in brief: as §1
# [35] = target: Neu5Ac(a2-3)Gal(b1-3)GlcNAc(b1-6)GalNAc
# Method in brief: as §1
# [36] = target: Neu5Ac(a2-3)Gal(b1-3)[Fuc(a1-4)]GlcNAc(b1-3)Gal(b1-3)[Fuc(a1-4)]GlcNAc
# Method in brief: as §1
# [37] = target: Neu5Ac(a2-3)Gal(b1-3)[GlcNAc(b1-6)]GalNAc
# Method in brief: as §1
# [38] = target: Neu5Ac(a2-3)Gal(b1-4)GlcNAc(b1-2)Man
# Method in brief: as §1
# [39] = target: Neu5Ac(a2-3)Gal(b1-4)[Fuc(a1-3)]GlcNAc(b1-3)Gal
# Method in brief: as §1
# [40] = target: Neu5Ac(a2-3)[GalNAc(b1-4)]Gal(b1-4)GlcNAc(b1-3)GalNAc
# Method in brief: as §1
# [41] = target: Neu5Ac(a2-6)Gal(b1-4)GlcNAc(b1-2)Man
# Method in brief: as §1
# [42] = target: Neu5Ac(a2-6)Gal(b1-4)GlcNAc(b1-2)Man(a1-3)[Neu5Ac(a2-6)Gal(b1-4)GlcNAc(b1-2)Man(a1-6)]Man(b1-4)GlcNAc(b1-4)GlcNAc
# Method in brief: as §1
# [43] = target: Neu5Ac(a2-6)Gal(b1-4)GlcNAc(b1-2)Man(a1-6)[GlcNAc(b1-2)Man(a1-3)]Man(b1-4)GlcNAc(b1-4)GlcNAc
# Method in brief: as §1
# [44] = target: Neu5Ac(a2-6)Gal(b1-4)GlcNAc(b1-3)Gal(b1-4)GlcNAc(b1-3)Gal(b1-4)GlcNAc(b1-2)Man(a1-3)[Neu5Ac(a2-6)Gal(b1-4)GlcNAc(b1-3)Gal(b1-4)GlcNAc(b1-3)Gal(b1-4)GlcNAc(b1-2)Man(a1-6)]GalNAc
# Method in brief: as §1
# [45] = target: Neu5Ac(a2-6)Gal(b1-4)GlcNAc(b1-3)Gal(b1-4)GlcNAc(b1-3)[Neu5Ac(a2-6)Gal(b1-4)GlcNAc(b1-3)Gal(b1-4)GlcNAc(b1-6)]GalNAc
# Method in brief: as §1
# [46] = target: Neu5Ac(a2-6)Gal(b1-4)GlcNAc(b1-6)GalNAc
# Method in brief: as §1
# [47] = target: Neu5Ac(a2-8)Neu5Ac
# Method in brief: as §1
# [48] = target: Neu5Ac(a2-8)Neu5Ac(a2-8)Neu5Ac(a2-3)[GalNAc(b1-4)]Gal(b1-4)Glc
# Method in brief: as §1
# [49] = target: Neu5Gc(a2-3)Gal(b1-3)GlcNAc
# Method in brief: as §1
# [50] = target: Neu5Gc(a2-8)Neu5Gc(a2-3)Gal(b1-4)GlcNAc
# Method in brief: as §1
binder,measurement,setting,value
B1,glycan array binding signal (z-score),[1],0.811
same,glycan array binding signal (z-score),[2],5.05
same,glycan array binding signal (z-score),[3],3.75
same,glycan array binding signal (z-score),[4],2.68
same,glycan array binding signal (z-score),[5],0.2
same,glycan array binding signal (z-score),[6],0.095
same,glycan array binding signal (z-score),[7],0.056
same,glycan array binding signal (z-score),[8],0.64
same,glycan array binding signal (z-score),[9],2.62
same,glycan array binding signal (z-score),[10],-0.588
same,glycan array binding signal (z-score),[11],-1.43
same,glycan array binding signal (z-score),[12],-0.384
same,glycan array binding signal (z-score),[13],-0.456
same,glycan array binding signal (z-score),[14],0.42
same,glycan array binding signal (z-score),[15],2.86
same,glycan array binding signal (z-score),[16],-0.036
same,glycan array binding signal (z-score),[17],0.607
same,glycan array binding signal (z-score),[18],-0.056
same,glycan array binding signal (z-score),[19],3.04
same,glycan array binding signal (z-score),[20],-0.896
same,glycan array binding signal (z-score),[21],0.627
same,glycan array binding signal (z-score),[22],1.57
same,glycan array binding signal (z-score),[23],0.43
same,glycan array binding signal (z-score),[24],-0.998
same,glycan array binding signal (z-score),[25],0.942
same,glycan array binding signal (z-score),[26],1.26
same,glycan array binding signal (z-score),[27],-0.64
same,glycan array binding signal (z-score),[28],1.59
same,glycan array binding signal (z-score),[29],-0.548
same,glycan array binding signal (z-score),[30],6.49
same,glycan array binding signal (z-score),[31],0.069
same,glycan array binding signal (z-score),[32],2.83
same,glycan array binding signal (z-score),[33],-0.516
same,glycan array binding signal (z-score),[34],2.93
same,glycan array binding signal (z-score),[35],-0.64
same,glycan array binding signal (z-score),[36],-0.68
same,glycan array binding signal (z-score),[37],0.22
same,glycan array binding signal (z-score),[38],-0.338
same,glycan array binding signal (z-score),[39],0.036
same,glycan array binding signal (z-score),[40],0.036
same,glycan array binding signal (z-score),[41],-0.522
same,glycan array binding signal (z-score),[42],0.561
same,glycan array binding signal (z-score),[43],4.06
same,glycan array binding signal (z-score),[44],2.39
same,glycan array binding signal (z-score),[45],2.75
same,glycan array binding signal (z-score),[46],-1.06
same,glycan array binding signal (z-score),[47],-0.378
same,glycan array binding signal (z-score),[48],-0.936
same,glycan array binding signal (z-score),[49],-0.456
same,glycan array binding signal (z-score),[50],-1.19
